Several values for one entry are separate records, joined by “and”; a condition that tells them apart may be missing. Equal values may be shown once. Inconclusive results are not listed. A structure can be active in one record and inactive in another. Activity calls are given as the source filed them. The calls were made as follows: active = hit-call score of the fitted dose curve at least 0.9, where 1 is the maximum; inconclusive = response in the unintended direction; inactive = score below 0.9.
Key:
[1] = target: bovine Estrogen Receptor (ER), ESR1 (gene 407238) (UniProt P49884); experiment: NVS_NR_bER: NovaScreen (NVS) Nuclear Receptor Binding Assay for bovine Estrogen Receptor (ER) (AID 2283345);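 also: actives lower the bound radioligand count which means they displace the ER ligand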
Chain of bovine Estrogen Receptor (ER), ESR1 (gene 407238) (P49884 whole entry, looked up): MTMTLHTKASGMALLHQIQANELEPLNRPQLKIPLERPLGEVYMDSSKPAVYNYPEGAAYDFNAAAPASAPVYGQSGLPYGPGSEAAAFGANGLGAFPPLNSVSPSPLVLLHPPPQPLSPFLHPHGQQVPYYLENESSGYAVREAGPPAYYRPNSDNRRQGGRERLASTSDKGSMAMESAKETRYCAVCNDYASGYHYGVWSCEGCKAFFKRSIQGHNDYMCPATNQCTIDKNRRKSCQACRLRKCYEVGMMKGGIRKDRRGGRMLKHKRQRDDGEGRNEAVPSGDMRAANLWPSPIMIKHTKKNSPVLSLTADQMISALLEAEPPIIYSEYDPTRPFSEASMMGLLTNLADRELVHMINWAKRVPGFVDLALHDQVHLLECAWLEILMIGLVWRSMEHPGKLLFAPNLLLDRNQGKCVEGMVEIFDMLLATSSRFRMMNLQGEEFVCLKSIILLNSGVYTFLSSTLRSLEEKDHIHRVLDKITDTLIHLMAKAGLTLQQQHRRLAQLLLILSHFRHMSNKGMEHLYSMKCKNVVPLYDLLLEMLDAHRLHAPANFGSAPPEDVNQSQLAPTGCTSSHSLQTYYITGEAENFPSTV
Method in brief: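 Cell-free radioligand binding with bovine uterine membrane extracts, read 18 hours after dosing by scintillation counting. Loss of signal versus DMSO baseline indicates displacement. Primary screen run in duplicate at 25 uM, actives followed in concentration series.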

[2] = target: Bile acid receptor (Homo sapiens) (UniProt Q96RI1); experiment: NVS_NR_hFXR_Antagonist: NovaScreen (NVS) Nuclear Receptor Binding Assay for human Farnesoid X Receptor Antagonism (FXR) (AID 2283350)
Chain of Bile acid receptor (Homo sapiens) (Q96RI1 whole entry, looked up): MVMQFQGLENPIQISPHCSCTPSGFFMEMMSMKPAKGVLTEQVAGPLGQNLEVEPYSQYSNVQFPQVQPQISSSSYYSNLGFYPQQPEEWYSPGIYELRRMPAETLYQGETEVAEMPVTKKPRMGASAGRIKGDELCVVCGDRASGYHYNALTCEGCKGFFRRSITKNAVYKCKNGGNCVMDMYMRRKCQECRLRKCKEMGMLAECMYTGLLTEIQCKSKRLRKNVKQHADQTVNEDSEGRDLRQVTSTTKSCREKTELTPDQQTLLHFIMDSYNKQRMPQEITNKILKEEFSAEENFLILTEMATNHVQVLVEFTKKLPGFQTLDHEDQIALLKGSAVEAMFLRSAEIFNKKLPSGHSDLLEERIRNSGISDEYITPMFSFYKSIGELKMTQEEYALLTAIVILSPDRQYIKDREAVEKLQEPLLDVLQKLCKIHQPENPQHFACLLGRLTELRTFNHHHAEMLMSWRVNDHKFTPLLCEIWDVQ
Method in brief: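 Antagonist-format time-resolved FRET binding assay with extracted human receptor protein, read 1 hour after compound addition. Compounds first screened at 25 uM in duplicate, then actives tested in concentration series, with loss of signal relative to DMSO.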

[3] = target: Estrogen receptor (Homo sapiens) (UniProt P03372); experiment: OT_ER_ERaERa_0480: Odyssey Thera (OT) 8-hour HEK293T Protein-Complementation Assay for Estrogen Receptor-alpha/-alpha Homodimer (AID 2283351);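 also: rise in fluorescence from reassembled reporter fragments on ERα LBD homodimer in nucleus or whole cell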
Chain of Estrogen receptor (Homo sapiens) (P03372 whole entry, looked up, the tested form may be a part): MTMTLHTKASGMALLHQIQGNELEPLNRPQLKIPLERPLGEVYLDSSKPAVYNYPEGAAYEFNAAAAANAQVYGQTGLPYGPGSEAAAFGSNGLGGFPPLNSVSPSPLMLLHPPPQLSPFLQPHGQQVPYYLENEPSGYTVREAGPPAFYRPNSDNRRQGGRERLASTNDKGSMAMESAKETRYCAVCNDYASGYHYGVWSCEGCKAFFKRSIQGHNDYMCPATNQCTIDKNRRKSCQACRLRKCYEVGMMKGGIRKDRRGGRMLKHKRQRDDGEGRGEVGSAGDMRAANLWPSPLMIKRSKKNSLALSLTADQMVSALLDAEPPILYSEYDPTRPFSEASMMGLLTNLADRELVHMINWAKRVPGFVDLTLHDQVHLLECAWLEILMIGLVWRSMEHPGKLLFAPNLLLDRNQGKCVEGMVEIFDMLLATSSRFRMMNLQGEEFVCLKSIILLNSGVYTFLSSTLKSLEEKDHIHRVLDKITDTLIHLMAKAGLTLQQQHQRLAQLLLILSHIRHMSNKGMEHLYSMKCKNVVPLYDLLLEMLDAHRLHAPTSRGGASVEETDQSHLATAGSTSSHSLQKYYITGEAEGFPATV
Method in brief: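 HEK293T cells stably expressing a PCA pair of ER alpha LBD (residues 310-547) were dosed for 8 hours. The gain in fluorescence intensity, nuclear for agonists and whole-cell for antagonists, was measured by laser scanning cytometry against DMSO vehicle.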

[4] = target: Estrogen receptor (Homo sapiens) (UniProt P03372); experiment: NVS_NR_hER: NovaScreen (NVS) Nuclear Receptor Binding Assay for human Estrogen Receptor (ER) (AID 2283348)
Method in brief: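 Cell-free MCF7-derived ER preparation, specific radioligand displaced by test compound, read by scintillation counting 18 h post-dosing. Duplicate single-point 25 uM screen, then concentration-response confirmation; DMSO baseline.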

[5] = target: Estrogen receptor (Homo sapiens) + Estrogen receptor beta (Homo sapiens) (UniProt P03372+Q92731); experiment: OT_ER_ERaERb_0480: Odyssey Thera (OT) 8-hour HEK293T Protein-Complementation Assay for Estrogen Receptor-alpha/-beta Heterodimer (AID 2283352)
Chain of Estrogen receptor (Homo sapiens) + Estrogen receptor beta (Homo sapiens) (P03372 whole entry, looked up, the tested form may be a part): as above
Chain of Estrogen receptor (Homo sapiens) + Estrogen receptor beta (Homo sapiens) (Q92731 whole entry, looked up, the tested form may be a part): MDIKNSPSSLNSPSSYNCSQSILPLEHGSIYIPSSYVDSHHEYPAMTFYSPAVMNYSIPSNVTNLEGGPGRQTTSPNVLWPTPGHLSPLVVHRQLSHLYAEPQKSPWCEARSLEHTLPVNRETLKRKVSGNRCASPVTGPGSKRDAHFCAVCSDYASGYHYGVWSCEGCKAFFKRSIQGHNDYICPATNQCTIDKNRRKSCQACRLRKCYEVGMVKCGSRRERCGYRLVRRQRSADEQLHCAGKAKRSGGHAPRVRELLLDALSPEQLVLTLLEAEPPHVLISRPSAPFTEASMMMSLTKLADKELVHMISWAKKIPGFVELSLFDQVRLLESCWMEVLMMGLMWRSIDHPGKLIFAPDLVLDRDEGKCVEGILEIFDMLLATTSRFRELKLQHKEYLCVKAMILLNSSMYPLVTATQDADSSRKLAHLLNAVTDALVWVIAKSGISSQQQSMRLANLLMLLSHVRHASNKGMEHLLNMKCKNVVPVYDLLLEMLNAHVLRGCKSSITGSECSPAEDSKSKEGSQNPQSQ
Method in brief: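 HEK293T protein-fragment complementation assay of ER-alpha/ER-beta LBD heterodimerisation, read 8 h after dosing. Mean nuclear/cytoplasmic fluorescence intensity measured by laser scanning cytometry; gain of signal fitted relative to DMSO.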

[6] = target: chimpanzee Androgen Receptor (AR), AR (gene 747460) (UniProt O97775); experiment: NVS_NR_cAR: NovaScreen (NVS) Nuclear Receptor Binding Assay for chimpanzee Androgen Receptor (AR) (AID 2283346);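 also: radioligand displacement from AR measured by scintillation counting in a cell-free assay; a loss of bound radioligand signal versus DMSO counts as binding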
Chain of chimpanzee Androgen Receptor (AR), AR (gene 747460) (O97775 whole entry, looked up): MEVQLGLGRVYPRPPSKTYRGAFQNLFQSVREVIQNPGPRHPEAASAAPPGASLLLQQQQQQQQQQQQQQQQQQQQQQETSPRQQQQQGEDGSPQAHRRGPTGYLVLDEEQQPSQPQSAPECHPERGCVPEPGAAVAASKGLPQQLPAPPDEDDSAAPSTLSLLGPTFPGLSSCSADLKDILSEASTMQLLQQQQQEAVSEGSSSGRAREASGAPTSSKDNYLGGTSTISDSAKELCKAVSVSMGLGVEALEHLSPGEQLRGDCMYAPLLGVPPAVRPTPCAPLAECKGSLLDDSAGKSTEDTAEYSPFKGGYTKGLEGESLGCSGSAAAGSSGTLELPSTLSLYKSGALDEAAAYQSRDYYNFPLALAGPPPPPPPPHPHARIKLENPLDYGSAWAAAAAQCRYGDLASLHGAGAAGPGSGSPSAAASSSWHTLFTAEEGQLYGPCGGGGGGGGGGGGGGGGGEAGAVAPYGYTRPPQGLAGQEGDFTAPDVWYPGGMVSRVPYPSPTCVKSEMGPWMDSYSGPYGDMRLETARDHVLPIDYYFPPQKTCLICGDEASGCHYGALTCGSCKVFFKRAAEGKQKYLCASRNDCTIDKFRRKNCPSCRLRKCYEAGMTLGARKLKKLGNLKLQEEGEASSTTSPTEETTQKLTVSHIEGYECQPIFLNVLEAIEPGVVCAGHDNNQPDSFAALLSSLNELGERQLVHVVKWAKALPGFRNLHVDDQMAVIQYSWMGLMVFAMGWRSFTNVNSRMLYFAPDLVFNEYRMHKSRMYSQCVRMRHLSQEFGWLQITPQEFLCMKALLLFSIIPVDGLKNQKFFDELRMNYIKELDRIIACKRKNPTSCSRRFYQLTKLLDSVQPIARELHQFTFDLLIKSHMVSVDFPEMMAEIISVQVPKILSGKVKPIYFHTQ
Method in brief: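 Cell-free competition binding with insect-cell (Sf9/Sf21) extracted chimpanzee AR; scintillation signal from lysate at 72 h. Screened in duplicate at 25 uM, then concentration-response for actives; fitting relative to DMSO.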

[7] = target: rat Mineralocorticoid Receptor (MR), Nr3c2 (gene 25672) (UniProt P22199); experiment: NVS_NR_rMR: NovaScreen (NVS) Nuclear Receptor Binding Assay for rat Mineralocorticoid Receptor (MR) (AID 2283355)
Chain of rat Mineralocorticoid Receptor (MR), Nr3c2 (gene 25672) (P22199 whole entry, looked up): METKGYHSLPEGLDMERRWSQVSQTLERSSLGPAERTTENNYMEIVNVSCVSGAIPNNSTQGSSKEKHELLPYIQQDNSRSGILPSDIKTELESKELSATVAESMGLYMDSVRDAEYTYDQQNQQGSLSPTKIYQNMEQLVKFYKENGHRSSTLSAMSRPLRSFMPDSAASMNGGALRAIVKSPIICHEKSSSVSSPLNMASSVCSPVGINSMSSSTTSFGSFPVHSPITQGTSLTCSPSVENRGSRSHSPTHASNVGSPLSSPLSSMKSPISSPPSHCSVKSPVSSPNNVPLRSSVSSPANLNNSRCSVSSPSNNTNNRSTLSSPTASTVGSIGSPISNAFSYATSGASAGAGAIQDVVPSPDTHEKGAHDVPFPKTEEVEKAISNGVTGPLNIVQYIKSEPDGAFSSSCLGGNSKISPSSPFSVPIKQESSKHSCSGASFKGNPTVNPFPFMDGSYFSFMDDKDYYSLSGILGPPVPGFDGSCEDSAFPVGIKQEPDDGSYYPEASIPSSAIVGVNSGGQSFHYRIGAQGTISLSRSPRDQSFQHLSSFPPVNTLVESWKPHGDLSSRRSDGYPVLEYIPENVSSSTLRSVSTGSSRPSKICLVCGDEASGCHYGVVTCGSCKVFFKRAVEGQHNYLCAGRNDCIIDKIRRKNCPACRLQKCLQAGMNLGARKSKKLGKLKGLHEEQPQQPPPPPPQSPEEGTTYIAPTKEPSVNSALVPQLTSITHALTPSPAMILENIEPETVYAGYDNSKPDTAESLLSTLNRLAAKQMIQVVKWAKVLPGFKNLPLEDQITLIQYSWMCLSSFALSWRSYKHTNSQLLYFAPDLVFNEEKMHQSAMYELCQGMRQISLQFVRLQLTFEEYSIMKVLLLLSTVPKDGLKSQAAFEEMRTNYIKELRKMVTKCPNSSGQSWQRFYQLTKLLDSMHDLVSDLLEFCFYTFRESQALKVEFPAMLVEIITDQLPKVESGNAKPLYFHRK
Method in brief: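 Primary HTS ran in duplicate at a single 25 uM concentration, with concentration-series follow-up for actives. Receptor source: adrenalectomized rat brain supernatant, cell-free. Radioligand displacement read by scintillation at 24 h, relative to DMSO baseline.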

[8] = target: Estrogen receptor (Homo sapiens) (UniProt P03372); experiment: OT_ER_ERaERa_1440: Odyssey Thera (OT) 24-hour HEK293T Protein-Complementation Assay for Estrogen Receptor-alpha/-alpha Homodimer (AID 2283349);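 also: hits raise fluorescence above DMSO for agonists and antagonists alike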
Method in brief: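 HEK293T, stable ERα LBD (aa 310-547) homodimer PCA; 24 h compound exposure; mean fluorescence intensity (nuclear for agonists, nuclear plus cytoplasmic for antagonists) vs vehicle; positive fitting direction, DMSO baseline.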

[9] = target: Androgen Receptor/SRC-1 Co-activator, AR (gene 367) (UniProt P10275); experiment: OT_AR_ARSRC1_0960: Odyssey Thera (OT) 16-hour HEK293T Protein-Complementation Assay for Androgen Receptor/SRC-1 Co-activator (AID 2283353);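 also: actives raise the signal above DMSO so potency reflects increased AR and SRC-1 complex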
Chain of Androgen Receptor/SRC-1 Co-activator, AR (gene 367) (P10275 whole entry, looked up): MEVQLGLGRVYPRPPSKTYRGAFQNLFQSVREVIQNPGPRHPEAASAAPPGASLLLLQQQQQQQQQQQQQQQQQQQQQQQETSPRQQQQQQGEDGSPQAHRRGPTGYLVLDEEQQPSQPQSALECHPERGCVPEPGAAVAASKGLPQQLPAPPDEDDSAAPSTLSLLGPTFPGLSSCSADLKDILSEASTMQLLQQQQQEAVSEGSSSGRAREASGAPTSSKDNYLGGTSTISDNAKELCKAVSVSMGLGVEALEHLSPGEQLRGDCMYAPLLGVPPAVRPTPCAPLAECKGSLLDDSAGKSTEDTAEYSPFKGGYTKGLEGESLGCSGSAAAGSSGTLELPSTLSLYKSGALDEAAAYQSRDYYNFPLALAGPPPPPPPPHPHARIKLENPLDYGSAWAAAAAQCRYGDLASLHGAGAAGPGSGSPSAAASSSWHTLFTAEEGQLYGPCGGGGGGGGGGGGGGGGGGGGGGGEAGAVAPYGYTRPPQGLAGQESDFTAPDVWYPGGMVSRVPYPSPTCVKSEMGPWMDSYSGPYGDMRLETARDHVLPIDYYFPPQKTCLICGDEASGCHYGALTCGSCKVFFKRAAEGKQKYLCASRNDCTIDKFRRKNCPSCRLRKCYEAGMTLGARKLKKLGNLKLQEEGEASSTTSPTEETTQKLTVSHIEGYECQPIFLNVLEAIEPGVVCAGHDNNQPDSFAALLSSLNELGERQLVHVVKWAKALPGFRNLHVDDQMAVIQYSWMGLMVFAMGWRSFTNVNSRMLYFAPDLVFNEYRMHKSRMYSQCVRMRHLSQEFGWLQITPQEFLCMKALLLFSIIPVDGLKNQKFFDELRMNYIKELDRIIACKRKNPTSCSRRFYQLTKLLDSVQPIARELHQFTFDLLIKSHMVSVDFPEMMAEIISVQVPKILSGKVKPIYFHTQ
Method in brief: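 Endpoint is gain-of-signal N/C fluorescence ratio in the 488 nm channel versus DMSO, from at least 400 cells per image, measured 16 h post-dosing. Cells: HEK293T stably carrying split-Venus AR/SRC-1 complementation constructs.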

[10] = target: Androgen Receptor/SRC-1 Co-activator, AR (gene 367) (UniProt P10275); experiment: OT_AR_ARSRC1_0480: Odyssey Thera (OT) 8-hour HEK293T Protein-Complementation Assay for Androgen Receptor/SRC-1 Co-activator (AID 2283354);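 also: hits raise the complementation signal above DMSO so AC50 marks enhancers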
Method in brief: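 Reconstituted split-Venus YFP signal from AR–SRC-1 interaction, read by imaging 8 h post-dose in stable HEK293T lines. The 488 nm nucleus-to-cytoplasm ratio (≥400 cells/image) was fitted upward against DMSO.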

Measured: AC50

CN1CCN(c2ccccc2/C=C2\SCCN(c3ccc(Cl)c(Cl)c3)C2=O)CC1
inactive: [1] | [2] | [3]

O=C(O)Cc1cc(I)c(Oc2cc(I)c(O)c(I)c2)c(I)c1
inactive: [1] | [4] | [3] | [5]

C#C[C@]1(O)CC[C@H]2[C@@H]3CCC4=CC(=O)CC[C@@H]4[C@H]3CC[C@@]21C
active: [6] 5.99 nM and 4.99 nM | [7] 500 nM
inactive: [1] | [3] | [5]

ClC1=C(Cl)C(Cl)(Cl)C(Cl)=C1Cl
inactive: [1] | [4] | [8] | [3]

CCC(C)(C)C1CCC(O)CC1 (stereo not given)
active: [1] 16.4 µM and 12.9 µM | [6] 32.1 µM | [4] 3.1 µM and 2.51 µM | [3] 59.3 µM
inactive: [4] | [8] | [3]

CN(C)C=O
inactive: [4] | [8] | [3] | [5]

CC#C[C@]1(O)CC[C@H]2[C@@H]3CCC4=CC(=O)CCC4=C3[C@@H](c3ccc(N(C)C)cc3)C[C@@]21C
inactive: [1] | [2] | [3]
active: [1] 10 µM and 16.2 µM and 8.77 µM | [6] 16.7 nM and 46.7 nM | [7] 5210 nM

Cc1cc(C)c(O)c(C)c1
inactive: [4] | [3]

C=C(C)C(=O)OCCC(F)(F)C(F)(F)C(F)(F)C(F)(F)C(F)(F)C(F)(F)F
inactive: [1] | [3] | [5]

CCC(=C(c1ccc(O)cc1)c1ccc(OCCN(C)C)cc1)c1ccccc1
inactive: [2] | [9] | [10] | [7]
active: [6] 6.21 µM and 12.9 µM | [9] 19.8 µM and 20.2 µM and 19.2 µM | [10] 46.8 µM and 46.2 µM and 46.6 µM

CCCCCCCCCCCCCC[N+](C)(C)C
inactive: [6] | [3]
active: [4] 35 µM

CC1=C(/C=C/C(C)=C/C=C/C(C)=C/C(=O)O)C(C)(C)CCC1
inactive: [1] | [4] | [3]

COCC(C)O (stereo not given)
active: [1] 3.69 µM | [4] 1.82 µM
inactive: [3] | [7]

Oc1cc2ccccc2c2ccccc12
inactive: [1] | [4] | [8] | [3]
active: [6] 10.1 µM | [9] 7.07 µM | [10] 8.63 µM

CC[C@H](c1ccc(O)cc1)[C@@H](CC)c1ccc(O)cc1
active: [4] 0.0334 nM and 2.46 nM and 2.68 nM | [2] 8.83 µM | [9] 35.6 µM
inactive: [6] | [9] | [10]

O=C1OC2(c3ccccc31)c1cc(Br)c(O)c(Br)c1Oc1c2cc(Br)c(O)c1Br
active: [6] 38.1 µM | [4] 16.8 µM | [3] 88.3 µM | [5] 78.2 µM
inactive: [1] | [4]

O=C(O)c1ccccc1C(c1ccc(O)cc1)c1ccc(O)cc1
inactive: [6] | [3] | [5] | [9] | [10]

CCCCCCCCCCCCN1CCCC1=O
inactive: [4]

CCCCCCCCCCCCc1ccccc1S(=O)(=O)O
active: [1] 39.1 µM | [4] 40.6 µM | [2] 12.2 µM
not listed: [5] | [6]
inactive: all other assays above

CN1CCC[C@H]1c1cccnc1
inactive: [1] | [8] | [3] | [5]

Cc1cc(CCN2CCN(c3nsc4ccccc34)CC2)cc2c1NC(=O)CC2(C)C
inactive: [1] | [4] | [3] | [5]
active: [9] 12.6 µM | [10] 15.4 µM

CCN(CC)CCNc1ccc(CNC=O)c2sc3ccc(OC)cc3c(=O)c12
inactive: [1] | [6] | [4] | [8] | [3]

CCCCC(CC)COC(=O)CCCCC(=O)OCc1ccccc1 (stereo not given)
inactive: [6] | [3] | [5]

OC1CCC(C2CCCCC2)CC1 (stereo not given)
inactive: [1] | [6] | [4] | [8] | [3] | [5]
active: [6] 22.4 µM | [3] 81.9 µM | [5] 50 µM and 34.5 µM and 48.7 µM

OC1CCCCC1
inactive: [4] | [3]
active: [4] 0.0267 µM

C[C@@H]1C[C@H]2[C@@H]3CCC4=CC(=O)C=C[C@]4(C)[C@@]3(F)[C@@H](O)C[C@]2(C)[C@@]1(O)C(=O)COP(=O)(O)O
inactive: [1] | [4] | [8] | [3] | [5]
active: [6] 0.0307 µM | [7] 8.69 nM and 2.18 nM and 33.9 nM

CCCOC(=O)c1ccc(O)cc1
inactive: [1] | [6]
active: [4] 6.72 µM and 10.6 µM | [3] 38.4 µM | [5] 16.7 µM

c1ccc2cc3c(ccc4ccccc43)cc2c1
inactive: [1] | [4] | [2] | [3]

O=[N+]([O-])c1ccc(O)cc1
inactive: [1] | [4] | [8] | [3]

OCCC(F)(F)C(F)(F)C(F)(F)C(F)(F)C(F)(F)C(F)(F)C(F)(F)C(F)(F)F
inactive: [1] | [4] | [3] | [5] | [9] | [10]

Cc1oc(-c2ccccc2)nc1CCOc1ccc(C[C@H](Nc2ccccc2C(=O)c2ccccc2)C(=O)O)cc1
inactive: [1] | [6] | [4] | [3] | [10]
active: [9] 45.4 µM

NC(=O)N1C(=O)C(C(=O)c2cc(Cl)cs2)c2cc(F)c(Cl)cc21 (stereo not given)
inactive: [4] | [3] | [9] | [10]
active: [1] 25 µM

From PubChem BioAssay (EPA / NIEHS)
